Screening data: PubChem BioAssay, Sanford-Burnham Center for Chemical Genomics
Compounds with a hit are over-represented: about 1.5% of the library has one in this group of screens.
NPR1 activator = GC-A (human) enzyme activation. P16066. HEK293 GC-A cells, cGMP TR-FRET, EC30 ANP; 0% at EC30 ANP, 100% saturating ANP. activation, % at 10 µM. hit rate 0.14% among 370,000. AID 1671463; in the data active = activation above about 40%
Neddyl block = cullin neddylation inhibition | inhibition, % at 25 µM | TR-FRET cullin neddylation, biochemical | AID 651699 | P61081+Q13564 | hit rate 0.58% among 360,000; in the data active = inhibition above about 36%
Target sequence (P61081 whole entry, looked up): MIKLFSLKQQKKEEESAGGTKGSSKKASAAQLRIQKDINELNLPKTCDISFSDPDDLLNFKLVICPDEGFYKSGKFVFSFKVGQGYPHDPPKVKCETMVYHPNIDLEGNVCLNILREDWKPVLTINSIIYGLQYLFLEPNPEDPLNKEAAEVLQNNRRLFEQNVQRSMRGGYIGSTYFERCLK
Target sequence (Q13564 whole entry, looked up): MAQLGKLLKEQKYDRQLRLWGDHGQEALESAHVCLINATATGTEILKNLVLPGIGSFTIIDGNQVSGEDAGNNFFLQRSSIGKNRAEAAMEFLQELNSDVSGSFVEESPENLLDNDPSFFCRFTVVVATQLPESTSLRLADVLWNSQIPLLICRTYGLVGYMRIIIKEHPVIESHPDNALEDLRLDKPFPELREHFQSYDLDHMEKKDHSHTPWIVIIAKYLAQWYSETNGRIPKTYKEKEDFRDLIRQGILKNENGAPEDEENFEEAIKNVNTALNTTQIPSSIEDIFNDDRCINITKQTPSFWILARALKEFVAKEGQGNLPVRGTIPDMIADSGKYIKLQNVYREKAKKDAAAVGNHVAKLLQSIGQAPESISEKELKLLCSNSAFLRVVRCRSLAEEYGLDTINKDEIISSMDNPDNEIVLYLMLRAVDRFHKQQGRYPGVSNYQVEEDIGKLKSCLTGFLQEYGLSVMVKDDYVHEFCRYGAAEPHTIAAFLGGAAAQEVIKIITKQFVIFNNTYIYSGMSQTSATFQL
NPR2 activator = GC-B (human) receptor activation. HEK293-GC-B cells, CNP EC30, cGMP TR-FRET; 0% at EC30 CNP, 100% saturating CNP. activation, % at 10 µM. hit rate 0.11% among 370,000. P20594. AID 1920062;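 active = activation at 10 µM reaching about 35% in either raw or pattern-adjusted values, limit read from the data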
NadD block = blocks S. aureus nicotinate mononucleotide adenylyltransferase. hit rate 0.78% among 360,000. purified NadD enzyme, colorimetric absorbance read-out. inhibition, % at 20 µM. AID 602399; in the data active = inhibition above about 26%
An asterisk follows results filed as active; i = inactive; nt = no result shown.

SMILES	NPR1 activator	Neddyl block	NPR2 activator	NadD block
COc1cc([N+](=O)[O-])cc(/C=N/NC(=O)c2ccc(NC(=O)c3ccc(C)cc3)cc2)c1O	-5	5	5	82*
C[C@@H]1CC[C@]2(C(=O)O)CC[C@]3(C)C(=CCC4[C@@]5(C)CC[C@H](O)[C@@](C)(C(=O)O)C5CC[C@]43C)C2[C@]1(C)O (some centres not stated)	0	-5	-2	1
COc1cccc(N(C)C(=O)[C@@H](C)[C@@H](O)c2ccc(C(C)=O)cc2)c1	-1	nt	1	nt
O=C(COC(=O)c1ccc(S(=O)(=O)Nc2ccccc2)cc1)NC1CCCC1	1	7	0	-4
CNC(=O)c1c(NC(=O)c2ccco2)sc2c1CCCC2	-1	45*	-3	2
Cc1ccc(C(C)C)c(OCc2ccc(C(=O)N/N=C/c3ccc(O)c(O)c3)cc2)c1	-16	13	-2	34*
C#CCOCCOCCOCCNc1nc(N2CCN(C(=O)CCCCCCCCCCNC(=O)[C@H](CCCCN)n3cc(CCO)nn3)CC2)nc(N2CCN(C(=O)CCCCCCCCCCNC(=O)[C@H](CCCN=C(N)N)n3cc(C[C@@H](C)CC)nn3)CC2)n1	nt	-13	nt	44*
O=c1c(Cl)cc(Cl)nn1-c1ccccc1	47*	-38	1	3
O=C(CSc1nnc(-c2cccc(Cl)c2)n1Cc1ccco1)c1ccc(F)cc1	2	nt	9	nt
COc1cccc(NC(=O)Nc2nc3ncccn3c2-c2ccc(C)cc2)c1	0	nt	1	nt
COc1cccc(Nc2nc3ccccc3n3nnnc23)c1	-4	44*	-2	-7
Cc1cccn2c(=O)c3cc(C(=O)N4CCCCC4)sc3nc12	7	nt	3	-8
CCOc1ccc(N(CC(=O)Nc2c(C)n(C)n(-c3ccccc3)c2=O)S(=O)(=O)c2cccc3cccnc23)cc1	-3	nt	-3	nt
CCCCCCCCN1C(=O)[C@@H](CC(=O)NCc2ccc(OC)c(OC)c2)C[C@@]2(C(=O)OC)C1=C[C@H](COCc1ccccc1)O[C@@H]2C	3	nt	5	nt
COc1ccc(Cn2cc(CN3[C@@H](Cc4ccccc4)COc4cc(Br)ccc4S3(=O)=O)nn2)cc1	3	nt	5	nt
COc1ccc2[nH]c(=O)c(-c3nnn(-c4ccc(Cl)nc4)n3)cc2c1	nt	32*	nt	6
O=C(COc1ccc2c3c(c(=O)oc2c1)CCCC3)N[C@@H](Cc1ccccc1)C(=O)O	4	45*	-2	-2
C[C@@H]1Cc2cc(O)cc(O)c2C(=O)O1	-1	nt	1	nt
CC(=O)OCCc1c2ccccc2c(CCCN(C)C)c2ccccc12	-1	36*	1	-4
CC(=O)N1CCc2cc(S(=O)(=O)NC3CCN(C(=O)OCc4ccccc4)CC3)ccc21	4	nt	-9	nt
Cc1cc2oc(=O)cc(Cn3ncc(Cl)c(Cl)c3=O)c2cc1Cl	nt	-420	nt	27*
O=C(Nc1cccc(Cl)c1)c1cc(N=Nc2ccc([N+](=O)[O-])cc2Cl)ccc1O	9	-9	3	50*
O=C(/C=C/c1cccs1)c1cc(Cl)ccc1O	0	10	-6	-8
C#CCOCCOCCOCCNc1nc(N2CCN(C(=O)[C@H](Cc3cc4ccccc4[nH]3)n3cc([C@@H](N)CC(C)C)nn3)CC2)nc(N2CCN(C(=O)[C@H](Cc3cc4ccccc4[nH]3)n3cc([C@@H](N)CC(C)C)nn3)CC2)n1	nt	-12	nt	70*
C/C=C/c1cnc2c(c1)C(=O)N([C@@H](C)CO)C[C@H](C)[C@@H](CN(C)S(=O)(=O)c1ccc(C)cc1)O2	2	5	-3	0
SMILES	NPR1 activator	Neddyl block	NPR2 activator	NadD block
O=C(NCc1cccc(C(F)(F)F)c1)O[C@H]1CC[C@@]23CCCN2C(=O)CCC[C@H]3C1	-3	nt	-3	nt
Cc1ccccc1CNC(=O)C1C2C=CC3(CN(Cc4ccccc4)C(=O)C13)O2 (configuration not stated)	1	nt	1	nt
CCCCC1=CC2=C(c3ccco3)C(=O)C(C)(OC(=O)c3ccc(OC)cc3)C(=O)C2=CN1Cc1ccco1 (configuration not stated)	nt	i	nt	37*
CCn1c(CSc2nc3ccccc3[nH]2)nc2cc(C(=O)O)ccc21	-1	48*	3	-2
CCC(NC(=O)c1ccc([N+](=O)[O-])cc1[N+](=O)[O-])c1ccccc1 (configuration not stated)	2	-38	-4	0
C/C(Cl)=C\Cn1c(Nc2ccccc2)nc2c1c(=O)n(C)c(=O)n2C	62*	18	55*	-3
CCOC(=O)N1CCN(CCC(=O)c2ccc(Cl)cc2)CC1	65*	-2	-14	-1
CCOC(=O)C1=C(C)N=c2s/c(=C/c3ccc(OCC(=O)O)c(OC)c3)c(=O)n2C1c1ccc(Cl)cc1 (configuration not stated)	-2	65*	-5	12
COC(=O)c1cc(-c2ccc(Br)cc2)on1	59*	8	8	-7
CCc1cc2c(=O)[nH]c(-c3ccncc3)nc2s1	0	40*	-3	-4
O=C1CCCC2=C1C(c1ccccn1)Nc1ccc(C(=O)c3ccccc3)cc1N2 (configuration not stated)	4	14	3	1
CC(C)(C)NC(=O)C(c1ccncc1)n1c(=O)c(-c2ccccc2)nc2ccccc21 (configuration not stated)	-2	50*	-3	nt
O=C(COC(=O)c1cc2ccccc2cc1O)Nc1cccnc1Cl	-2	-2	2	-2
COc1ccc(/C=C2/SC(=S)N(c3ccc(S(=O)(=O)Nc4nccs4)cc3)C2=O)cc1	-12	80*	7	56*
Clc1ccc(OCCSc2ncccn2)cc1	55*	-6	-7	-4
COc1ccc(C(=O)Nc2ccc(NC(=O)c3cccs3)c(OC)c2)cc1Cl	-4	nt	0	4
CSc1ccccc1OCc1cc(C(=O)N[C@H]2CCCCNC2=O)no1	62*	6	2	1
Cc1ccc(C)c(-c2cc(C(=O)Nc3sc(C)c(C)c3C(N)=O)c3ccccc3n2)c1	8	18	8	35*
CCCCOc1ccc(C(=O)NC2CCCCN(Cc3cccc(C(F)(F)F)c3)C2=O)cc1 (configuration not stated)	1	nt	5	nt
C/C(=N\NC(=O)c1ccc(NS(=O)(=O)c2cccs2)cc1)c1ccc(O)cc1O	-8	42*	-1	4
N#C/C(=C\c1ccc(O)c(O)c1)C(=O)Nc1cccc2ncccc12	-6	15	-11	86*
Clc1ccc(-c2nnc3n2N=C(c2ccc(-c4ccccc4)cc2)CS3)c(Cl)c1	-6	nt	-9	nt
CCCCNC(=O)C[C@H]1C[C@@]2(C(=O)OC)C(=C[C@H](COCc3ccccc3)O[C@@H]2C)N(Cc2ccccc2)C1=O	2	nt	0	nt
CC(C)c1nc2sc3c(SCC(=O)NCc4ccco4)ncnc3c2c2c1CCC2	5	-194	10	46*
CN(Cc1nc2ccccc2c(=O)[nH]1)C(=O)c1ccc(S(=O)(=O)N(C)C)cc1	0	-4	5	0
O=C(NCc1ccc(Cl)cc1)OCCN1C(=O)CCC12CCC(c1ccccc1)CC2 (configuration not stated)	-20	nt	-21	nt
CNC(=O)c1c(NC(=O)c2cccc(C)c2)sc2c1CCC2	-2	49*	-9	-5
CCOC(=O)CSc1ncnc2c1sc1nc(N3CCOCC3)c3c(c12)CCCC3	30	i	36*	-1
Cc1ccc(/C(=N/Nc2nc3ccccc3s2)C2=C(O)c3ccccc3C2=O)cc1	1	14	0	34*
